Results filed as inconclusive are left out. A call without a number means that no potency is given here. The source made the active and inactive calls. Unless noted, calls follow the shape of the dose curve; as a rule, active = well fitted curve in the direction sought with a large enough effect in the repeat runs; inconclusive = weak or mixed curves; inactive = no such curve, though single readings can be large; an effect the other way counts as inactive or inconclusive.
Assays:
[1] = qHTS assay to test for compound auto fluorescence at 535 nm (green) in HEK293 cells (AID 720680)
[2] = qHTS assay to test for compound auto fluorescence at 460 nm (blue) in HEK293 cell free culture (AID 720681)
Procedure, shortened: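 Blue fluorescence (Ex 405/Em 460 nm, triamterene-equivalent) was read immediately after pin transfer of compound or DMSO into medium (DMEM, 10% FBS) without cells.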

[3] = qHTS assay to test for compound auto fluorescence at 535 nm (green) in HEK293 cell free culture (AID 720682)
Procedure, shortened: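 Each library compound, or DMSO control, is added by pintool to medium alone, comprising DMEM and 10% FBS. Emission at 535 nm following 485 nm excitation is quantified against fluorescein.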

[4] = qHTS assay to test for compound auto fluorescence at 590 nm (red) in HEK293 cell free culture (AID 720683)
Procedure, shortened: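 Red-channel autofluorescence of compounds in culture medium (DMEM, 10% FBS), no cells, measured at 540/590 nm. Rose Bengal sodium is the reference fluorophore for equivalence.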

[5] = qHTS assay to test for compound auto fluorescence at 590 nm (red) in HepG2 cell free culture (AID 720684)
Procedure, shortened: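 Steps: dispense MEM/10% FBS medium, no cells; pin compound or DMSO vehicle; read red channel, Ex/Em 540/590 nm. Output given as Rose Bengal sodium equivalents.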

[6] = qHTS assay to test for compound auto fluorescence at 460 nm (blue) in HepG2 cell free culture (AID 720685)
Procedure, shortened: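 Compound (23 nL) or DMSO pinned into cell-free MEM with 10% FBS; blue fluorescence read at 405/460 nm excitation/emission, expressed as auto-fluorescence equivalency to triamterene.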

[7] = qHTS assay to test for compound auto fluorescence at 535 nm (green) in HepG2 cell free culture (AID 720686)
[8] = qHTS assay to test for compound auto fluorescence at 460 nm (blue) in HepG2 cells (AID 720687)
Procedure, shortened: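 Blue-channel autofluorescence (Ex/Em 405/460 nm, triamterene-equivalent) was measured after 1 hr compound exposure at 37 C, 5% CO2. Cells were HepG2, plated overnight at 37 C in MEM plus 10% FBS.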

[9] = target: Glucocorticoid receptor (Homo sapiens) (UniProt P04150); test: qHTS assay to identify small molecule agonists of the glucocorticoid receptor (GR) signaling pathway (AID 720691; active = well fitted activation curve with a large enough effect in the signal ratio in the repeat runs, not every such curve was filed as active; the % refers to the signal ratio)
Procedure, shortened: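 Reporter read-out: fluorescence intensity following 2 h room-temperature LiveBLAzer B/G FRET substrate loading. Prior step: GR-bla HeLa cells held 4 h, then treated 18 h at 37 C.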

[10] = qHTS assay to identify small molecule antagonists of the androgen receptor (AR) signaling pathway - cell viability counter screen (AID 743033; also: nearly all actives have a fitted effect of over 45% in size; also: potency is read from the fitted curve at half-maximal effect)
[11] = target: Androgen receptor (Homo sapiens) (UniProt P10275); test: qHTS assay to identify small molecule agonists of the androgen receptor (AR) signaling pathway using the MDA cell line (AID 743040; also: nearly all actives have a fitted effect of over 20% in size)
Procedure, shortened: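 Cells plated, 5 h at 37C/0% CO2; compound or DMSO pinned; 16 h at 37C; ONE-Glo added; luminescence measured after 30 min at room temperature. Reporter line: MDA-kb2 with MMTV-luciferase responsive to AR and GR.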

[12] = qHTS assay to identify small molecule antagonists of the androgen receptor (AR) signaling pathway using the MDA cell line - cell viability counter screen (AID 743041; also: nearly all actives have a fitted effect of over 45% in size; also: potency is read from the fitted curve at half-maximal effect)
Procedure, shortened: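 Cells were plated at 3,000 per well and left 5 h. Compounds in DMSO were then pinned in, followed by R1881. After 16 h at 37C, CellTiter-Fluor fluorescence gave viability.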

[13] = target: Androgen receptor (Homo sapiens) (UniProt P10275); test: qHTS assay to identify small molecule antagonists of the androgen receptor (AR) signaling pathway using the MDA cell line (AID 743042; also: nearly all actives have a fitted effect of over 55% in size)
Procedure, shortened: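 Antagonist mode: compounds plus R1881 agonist added to MDA-kb2 AR-luc cells, incubated 16 h at 37C. Luciferase reporter luminescence quantified, with multiplexed CellTiter-Fluor readout for cell viability.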

[14] = qHTS assay for identifying genotoxic compounds that show differential cytotoxicity against isogenic chicken DT40 cell lines with known DNA damage response pathways - wild type cell line (AID 743012); also: nearly all actives have a fitted effect of over 60% in size; also: potency is read from the fitted curve at half-maximal effect
Procedure, shortened: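 Using parental DT40 (300 cells/well), compounds delivered in DMSO incubate 40 h at 37 C/5% CO2. CellTiter-Glo reagent then stands 30 min at room temperature, and luminescence gives cell viability.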

[15] = qHTS assay for identifying genotoxic compounds that show differential cytotoxicity against isogenic chicken DT40 cell lines with known DNA damage response pathways - Rad54/Ku70 mutant cell line (AID 743015); also: nearly all actives have a fitted effect of over 60% in size; also: potency is read from the fitted curve at half-maximal effect
[16] = target: Androgen receptor (Homo sapiens) (UniProt P10275); test: qHTS assay to identify small molecule agonists of the androgen receptor (AR) signaling pathway (AID 743036; active = well fitted activation curve with a large enough effect in the signal ratio in the repeat runs, with a control signal flat, not every such curve was filed as active; the % refers to the signal ratio)
Procedure, shortened: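 Following a 4 h settling period, AR-UAS-bla HEK293 cells were dosed with compounds for 16 h at 37C. A 2 h room-temperature incubation with LiveBLAzer B/G FRET substrate preceded the fluorescence measurement.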

[17] = qHTS assay to identify small molecule antagonists of the glucocorticoid receptor (GR) signaling pathway - cell viability counter screen (AID 720693); also: nearly all actives have a fitted effect of over 55% in size; also: potency is read from the fitted curve at half-maximal effect
[18] = qHTS assay for identifying genotoxic compounds that show differential cytotoxicity against isogenic chicken DT40 cell lines with known DNA damage response pathways - Rev3 mutant cell line (AID 743014); also: nearly all actives have a fitted effect of over 55% in size; also: potency is read from the fitted curve at half-maximal effect
[19] = target: Androgen receptor (Homo sapiens) (UniProt P10275); test: qHTS assay to identify small molecule antagonists of the androgen receptor (AR) signaling pathway (AID 743035; active = well fitted inhibition curve with a large enough effect in the signal ratio in the repeat runs, not every such curve was filed as active; the % refers to the signal ratio)
Procedure, shortened: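 Using qHTS, AR-UAS-bla GripTite HEK293 cells received compound, then R1881, and were cultured 16 h at 37C/5% CO2 before a 2 h room-temperature LiveBLAzer B/G FRET substrate step and fluorescence measurement.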

[20] = target: Glucocorticoid receptor (Homo sapiens) (UniProt P04150); test: qHTS assay to identify small molecule antagonists of the glucocorticoid receptor (GR) signaling pathway (AID 720692; active = well fitted inhibition curve with a large enough effect in the signal ratio in the repeat runs, not every such curve was filed as active; the % refers to the signal ratio)
Procedure, shortened: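 Dexamethasone (5 nM final) stimulated a stably integrated GRE-beta-lactamase reporter in HeLa cells during 18 h co-incubation with compounds; signal was quantified as fluorescence intensity of B/G FRET substrate after 2 h.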

Chain of Androgen receptor (Homo sapiens) (P10275 whole entry, looked up): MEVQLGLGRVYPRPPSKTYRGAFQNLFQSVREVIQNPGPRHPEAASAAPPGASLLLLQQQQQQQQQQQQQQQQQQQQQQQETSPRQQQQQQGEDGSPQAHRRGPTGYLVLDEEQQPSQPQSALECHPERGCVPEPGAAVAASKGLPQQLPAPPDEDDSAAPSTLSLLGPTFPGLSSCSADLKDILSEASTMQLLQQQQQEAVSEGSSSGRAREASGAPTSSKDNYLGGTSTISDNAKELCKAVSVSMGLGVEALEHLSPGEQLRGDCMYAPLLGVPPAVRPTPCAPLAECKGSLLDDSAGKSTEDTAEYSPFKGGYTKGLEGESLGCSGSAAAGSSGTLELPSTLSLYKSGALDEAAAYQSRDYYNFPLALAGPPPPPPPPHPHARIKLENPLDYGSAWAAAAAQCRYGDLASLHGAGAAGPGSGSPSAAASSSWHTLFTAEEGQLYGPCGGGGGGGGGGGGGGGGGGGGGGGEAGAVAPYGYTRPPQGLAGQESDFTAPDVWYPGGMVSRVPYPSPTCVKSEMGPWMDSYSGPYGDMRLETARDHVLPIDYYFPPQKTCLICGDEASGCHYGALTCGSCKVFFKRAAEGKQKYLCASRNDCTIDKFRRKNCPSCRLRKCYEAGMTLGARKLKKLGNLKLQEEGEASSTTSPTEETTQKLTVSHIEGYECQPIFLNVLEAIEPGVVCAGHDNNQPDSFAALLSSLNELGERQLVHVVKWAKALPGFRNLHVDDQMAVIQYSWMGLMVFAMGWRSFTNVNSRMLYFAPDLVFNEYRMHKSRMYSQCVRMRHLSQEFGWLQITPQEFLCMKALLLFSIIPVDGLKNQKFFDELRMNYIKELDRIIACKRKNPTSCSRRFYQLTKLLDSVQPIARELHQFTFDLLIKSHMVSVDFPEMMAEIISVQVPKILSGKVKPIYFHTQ
Chain of Glucocorticoid receptor (Homo sapiens) (P04150 whole entry, looked up): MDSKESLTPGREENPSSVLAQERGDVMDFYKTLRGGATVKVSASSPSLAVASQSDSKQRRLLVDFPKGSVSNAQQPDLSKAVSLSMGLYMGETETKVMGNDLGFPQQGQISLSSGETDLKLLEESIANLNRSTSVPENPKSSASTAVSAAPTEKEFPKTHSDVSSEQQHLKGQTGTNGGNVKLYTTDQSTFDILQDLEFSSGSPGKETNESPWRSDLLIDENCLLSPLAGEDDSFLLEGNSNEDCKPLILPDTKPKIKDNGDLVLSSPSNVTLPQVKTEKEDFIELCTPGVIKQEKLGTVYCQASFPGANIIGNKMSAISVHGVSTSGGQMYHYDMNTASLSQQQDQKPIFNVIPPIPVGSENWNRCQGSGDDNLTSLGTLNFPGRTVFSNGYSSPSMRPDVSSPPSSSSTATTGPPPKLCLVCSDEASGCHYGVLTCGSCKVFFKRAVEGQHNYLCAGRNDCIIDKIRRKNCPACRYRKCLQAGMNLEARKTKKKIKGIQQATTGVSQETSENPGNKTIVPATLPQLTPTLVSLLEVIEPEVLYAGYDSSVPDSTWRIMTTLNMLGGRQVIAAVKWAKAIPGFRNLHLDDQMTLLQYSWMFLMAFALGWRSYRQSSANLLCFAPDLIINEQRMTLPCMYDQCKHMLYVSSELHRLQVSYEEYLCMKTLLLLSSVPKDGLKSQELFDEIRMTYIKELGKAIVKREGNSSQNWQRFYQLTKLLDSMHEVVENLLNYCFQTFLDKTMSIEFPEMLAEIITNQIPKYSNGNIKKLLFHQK

Compound	outcome [1]	Potency [2]	outcome [3]	outcome [4]	outcome [5]	Potency [6]	outcome [7]	Potency [8]	Potency [9]	Potency [10]	outcome [11]	Potency [12]	Potency [13]	Potency [14]	Potency [15]	outcome [16]	Potency [17]	Potency [18]	Potency [19]	Potency [20]
C/C=C/C=C/C=O	inactive	inactive	inactive	inactive	inactive	inactive	inactive	inactive	inactive	inactive	inactive	inactive	inactive	–	–	–	–	–	–	–
CCCCC(CC)CN (stereo not given)	inactive	inactive	inactive	inactive	inactive	inactive	inactive	inactive	inactive	44.5 µM (active)	inactive	inactive	inactive	55.5 µM (active)	55.5 µM (active)	inactive	–	–	–	–
CC(C)C[C@H](NC(=O)[C@H](CCc1ccccc1)NC(=O)CN1CCOCC1)C(=O)N[C@@H](Cc1ccccc1)C(=O)N[C@@H](CC(C)C)C(=O)[C@@]1(C)CO1	inactive	inactive	inactive	inactive	inactive	inactive	inactive	inactive	–	–	–	inactive	–	0.0119 µM (active)	0.0119 µM (active)	–	5.35 µM (active)	0.0168 µM (active)	–	–
C=C(C)C(=O)OCCCCCCCCCCCCC	inactive	inactive	inactive	inactive	inactive	inactive	inactive	inactive	–	inactive	–	inactive	–	inactive	inactive	–	inactive	inactive	–	–
O=c1[nH]c2ccc(Cl)cc2o1	inactive	inactive	inactive	inactive	inactive	inactive	inactive	inactive	–	inactive	–	inactive	–	inactive	inactive	–	inactive	inactive	–	–
CCCCCCCCN	inactive	inactive	inactive	inactive	inactive	inactive	inactive	inactive	–	inactive	–	inactive	–	inactive	inactive	–	inactive	inactive	–	–
CCC(=O)C1CC(C(C)C)CC=C1C (stereo not given)	inactive	inactive	inactive	inactive	inactive	inactive	inactive	inactive	inactive	inactive	inactive	inactive	inactive	inactive	inactive	inactive	–	inactive	inactive	–
CN(C)CCC=C1c2ccccc2C=Cc2ccccc21	inactive	inactive	inactive	inactive	inactive	inactive	inactive	inactive	inactive	–	–	inactive	–	8.41 µM (active)	10.6 µM (active)	–	inactive	–	–	–
O=C(OC(=O)c1ccccc1)c1ccccc1	inactive	inactive	inactive	inactive	inactive	inactive	inactive	inactive	inactive	inactive	inactive	–	inactive	inactive	inactive	–	–	inactive	inactive	–
Cc1ccco1	inactive	inactive	inactive	inactive	inactive	inactive	inactive	inactive	inactive	inactive	–	inactive	–	inactive	–	–	inactive	inactive	–	–
CCC1CO1 (stereo not given)	inactive	inactive	inactive	inactive	inactive	inactive	inactive	inactive	inactive	inactive	–	inactive	–	inactive	inactive	–	inactive	–	–	–
CC[N+](CC)(CCNC(=O)C(=O)NCC[N+](CC)(CC)Cc1ccccc1Cl)Cc1ccccc1Cl	inactive	inactive	inactive	inactive	inactive	inactive	inactive	inactive	–	–	–	inactive	–	inactive	–	–	inactive	inactive	–	–
O=C(Nc1cccc2c(=O)cc(-c3nn[nH]n3)oc12)c1ccc(OCCCCc2ccccc2)cc1	inactive	inactive	inactive	inactive	inactive	inactive	inactive	inactive	–	inactive	–	inactive	–	inactive	–	–	–	inactive	–	–
O=C=Nc1ccc(Cl)c(Cl)c1	inactive	inactive	inactive	inactive	inactive	inactive	inactive	inactive	–	inactive	–	inactive	–	–	inactive	–	inactive	–	–	–
COC(=O)CS	inactive	inactive	inactive	inactive	inactive	inactive	inactive	inactive	–	–	–	inactive	–	–	–	–	inactive	–	–	–
N#CCc1ccc(Cl)cc1Cl	inactive	inactive	inactive	inactive	inactive	inactive	inactive	inactive	–	inactive	–	inactive	–	–	inactive	–	–	–	–	–
Cc1cc(C)c(N)cc1C	inactive	inactive	inactive	inactive	inactive	inactive	inactive	–	inactive	inactive	–	inactive	–	inactive	inactive	–	inactive	–	–	inactive
COc1cc(C(=O)NCCCCCC(=O)O)cc(OC)c1OC	inactive	inactive	inactive	inactive	inactive	inactive	inactive	–	inactive	inactive	–	inactive	–	inactive	inactive	–	inactive	–	–	inactive
O=C(O)c1ccc(OCCCOc2ccc(C(=O)O)cc2)cc1	inactive	inactive	inactive	inactive	inactive	inactive	inactive	inactive	–	inactive	–	inactive	–	inactive	inactive	–	inactive	–	–	–
NC(=O)c1ccncc1	inactive	inactive	inactive	inactive	inactive	inactive	inactive	–	inactive	inactive	inactive	inactive	inactive	inactive	inactive	inactive	inactive	inactive	inactive	inactive
O=c1cc(-c2ccccc2)oc2ccc3ccccc3c12	inactive	inactive	inactive	inactive	inactive	inactive	inactive	inactive	–	21.9 µM (active)	–	inactive	inactive	–	–	–	54.9 µM (active)	15.4 µM (active)	–	–
C[C@@H]1CC(=O)NN=C1c1ccc(NN=C(C#N)C#N)cc1	inactive	inactive	inactive	inactive	inactive	inactive	inactive	inactive	–	–	inactive	29.8 µM (active)	–	18.8 µM (active)	21.1 µM (active)	–	–	–	–	–
CC(=O)Nc1ccc(C)cc1C	inactive	inactive	inactive	inactive	inactive	inactive	inactive	inactive	–	inactive	–	inactive	–	–	–	–	–	inactive	–	–
CC(C)=CC(=O)C=C(C)C	inactive	inactive	inactive	inactive	inactive	inactive	inactive	inactive	–	inactive	–	inactive	–	inactive	–	–	inactive	inactive	–	–
Cc1cccc(O)c1N	inactive	inactive	inactive	inactive	inactive	inactive	inactive	–	inactive	inactive	–	–	–	–	–	–	inactive	–	–	inactive
Cc1cscn1	inactive	inactive	inactive	inactive	inactive	inactive	inactive	inactive	–	inactive	inactive	inactive	inactive	inactive	inactive	inactive	inactive	–	–	–
CCC(C)COC(=O)CC(C)C (stereo not given)	inactive	inactive	inactive	inactive	inactive	inactive	inactive	inactive	–	–	–	inactive	–	68.6 µM (active)	61.1 µM (active)	–	–	–	–	–
OCCOCC#CCOCCO	inactive	inactive	inactive	inactive	inactive	inactive	inactive	inactive	–	inactive	–	inactive	–	inactive	–	–	inactive	–	–	–

— PubChem BioAssay (Tox21)
